Drawing on PubChem BioAssay (NCI), this text covers growth for eight molecules.

About 83,000 compounds went through this panel and 20% of them were active in at least one assay; those are over-represented in the sample as a whole.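 Step 1: grow cells in 96-well plates. Step 2: add test compound at a single concentration. Step 3: incubate 48 h. Step 4: record percent growth.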 Unmarked numbers belong to inactive results. Active and inactive are the calls of the source. Rule for the calls: active = growth percent below 10; inactive = the rest.

Some test systems named below: NCI-H23 lung; NCI-H226 lung; NCI-H322M lung; HOP-62 NSCLC; NCI-H460 lung; NCI-H522 lung; A549/ATCC NSCLC; 786-0 renal; COLO 205 colon; DU-145 prostate; K-562 leukemia; MALME-3M melanoma; MDA-MB-231 breast; RXF 393 renal; SF-268 CNS; SF-539 CNS; UACC-257 melanoma; M14 melanoma; HCT-15 colon; SF-295 CNS.
What all share (assay): NCI-60 one-dose screen, 48 h (100 = growth as untreated, 0 = no growth, -100 = all killed)
What all share (conditions): 10 µM unless noted

As for `COC(=O)c1ccc2c(c1)nc(-c1ccc(O)c(OC)c1)n2-c1cc(C(C)(C)C)[nH]n1`, the growth is 93.3% in the assay on NCI-H23 lung; 106% in the assay on NCI-H226 lung; 103% in the assay with NCI-H322M lung; 128% with HOP-62 NSCLC; 96.3% in the assay on NCI-H460 lung; 78.7% with NCI-H522 lung. In addition, the growth in the assay with A549/ATCC NSCLC is 87.9%; in the assay with 786-0 renal it was 97.7%; in the assay with COLO 205 colon, 120%; in the assay with DU-145 prostate, 118%; with K-562 leukemia, 90.6%; in the assay with MALME-3M melanoma, 114%. The growth in the assay on MDA-MB-231 breast was 97.7%; with RXF 393 renal it was 131%; with SF-268 CNS, 104%; in the assay with SF-539 CNS it was 105%; in the assay with UACC-257 melanoma it was 101%; in the assay on M14 melanoma, 95.7%. Moreover, the growth with HCT-15 colon was 115%.

For the molecule `C[C@]12CC[C@@H]3c4ccc(O)cc4CC[C@H]3[C@@H]1CC[C@@H]2NS(=O)(=O)c1cccc(Br)c1`, the growth in the assay on NCI-H23 lung is 68.1%; in the assay on NCI-H226 lung it was 60.5%; with NCI-H322M lung, 70.6%; in the assay on HOP-62 NSCLC, -16.6% (active); with NCI-H460 lung it was 61.7%; with NCI-H522 lung it was 40.4%. The growth in the assay on A549/ATCC NSCLC was 43.2%; in the assay with 786-0 renal, 70.3%; with COLO 205 colon it was 64.7%; in the assay with DU-145 prostate it was 75%; with K-562 leukemia, 30.1%; in the assay on MALME-3M melanoma, 63.2%. Moreover, the growth in the assay with MDA-MB-231 breast was 71.1%; in the assay on RXF 393 renal, 42.6%; with SF-268 CNS it was 59.7%; in the assay with SF-539 CNS, 85.6%; with UACC-257 melanoma it was 80.3%; in the assay with M14 melanoma it was 68.9%. Besides, the growth in the assay on HCT-15 colon is 50.9%.

Turning to `CC[C@]1(O)CC2CN(CCc3c([nH]c4ccccc34)[C@@](C(=O)OC)(c3cc4c(cc3OC)N(C)[C@H]3[C@@](O)(C(=O)OC)[C@H](OC(C)=O)[C@]5(CC)C=CCN6CC[C@]43[C@@H]65)C2)C1` (stereo partly specified), the growth is 16.1% with NCI-H23 lung; 48.9% with NCI-H226 lung; 54.4% in the assay with NCI-H322M lung; 31.7% with HOP-62 NSCLC; 2.54% (active) in the assay on NCI-H460 lung; -17.9% (active) in the assay with NCI-H522 lung. Moreover, the growth was 17.2% in the assay on A549/ATCC NSCLC; 13.8% with 786-0 renal; -50.7% (active) with COLO 205 colon; -39.8% (active) with DU-145 prostate; 7.74% (active) in the assay on K-562 leukemia; 38.4% with MALME-3M melanoma. Also, the growth is 5.18% (active) in the assay with MDA-MB-231 breast; 25.9% with RXF 393 renal; 4.83% (active) in the assay with SF-268 CNS; 12.2% in the assay with SF-295 CNS; 61.9% in the assay on UACC-257 melanoma; -15.6% (active) with M14 melanoma. For the same molecule, the growth in the assay on HCT-15 colon is 6.5% (active).

As for `Nc1nonc1-c1nc2ccccc2n1CC(=O)Nc1ccc2c(c1)COC2=O`, the growth in the assay with NCI-H23 lung was 86.3%; with NCI-H226 lung, 87.7%; in the assay with NCI-H322M lung, 107%; in the assay with HOP-62 NSCLC, 83.8%; with NCI-H460 lung it was 95.7%; with NCI-H522 lung, 61.6%. The growth was 88.8% in the assay on A549/ATCC NSCLC; 93% with 786-0 renal; 98.4% in the assay on COLO 205 colon; 108% with DU-145 prostate; 38.9% with K-562 leukemia; 79.4% in the assay on MALME-3M melanoma. In addition, the growth in the assay with MDA-MB-231 breast was 82.1%; in the assay on RXF 393 renal it was 93.7%; with SF-268 CNS it was 90.3%; in the assay on SF-539 CNS it was 86.5%; in the assay with UACC-257 melanoma it was 90.1%; in the assay with M14 melanoma, 72.9%. The growth with HCT-15 colon is 70.5%.

Turning to `O=C(c1ccccc1)c1ccco1`, the growth in the assay with NCI-H23 lung is 99.2%; in the assay with NCI-H226 lung it was 106%; in the assay with NCI-H322M lung, 105%; in the assay on HOP-62 NSCLC, 105%; in the assay with NCI-H460 lung, 105%; in the assay with NCI-H522 lung it was 89.3%. Besides, the growth was 97% in the assay on A549/ATCC NSCLC; 101% in the assay with 786-0 renal; 109% in the assay on COLO 205 colon; 113% in the assay on DU-145 prostate; 102% in the assay on K-562 leukemia; 108% in the assay with MALME-3M melanoma. The growth was 93.6% in the assay with MDA-MB-231 breast; 131% in the assay on RXF 393 renal; 98.5% in the assay with SF-268 CNS; 92.5% in the assay on SF-539 CNS; 89.3% with UACC-257 melanoma; 98.7% with M14 melanoma. For the same molecule, the growth in the assay on HCT-15 colon is 104%.

For the molecule `COc1ccc(-c2nnc(COc3ccc(NC(=O)Nc4cc(C(F)(F)F)cc(C(F)(F)F)c4)cc3F)o2)cc1`, the growth is -11% (active) in the assay on NCI-H23 lung; 7.41% (active) in the assay with NCI-H226 lung; 23.4% in the assay with NCI-H322M lung; 12.3% in the assay on HOP-62 NSCLC; 4.82% (active) in the assay on NCI-H460 lung; -17.8% (active) with NCI-H522 lung. For the same molecule, the growth in the assay on A549/ATCC NSCLC was 3.87% (active); with 786-0 renal it was 16.2%; in the assay on COLO 205 colon it was -40.7% (active); with DU-145 prostate it was 12.4%; in the assay on K-562 leukemia it was 9.15% (active); in the assay on MALME-3M melanoma it was -16.5% (active). Besides, the growth is -22.6% (active) with MDA-MB-231 breast; 16.3% with RXF 393 renal; 18.8% in the assay with SF-268 CNS; 20.3% in the assay on SF-539 CNS; 0.873% (active) with UACC-257 melanoma; 18% in the assay on M14 melanoma. The growth in the assay on HCT-15 colon is 10%.

With `CCOC(Cc1c(N)[nH]c(=S)[nH]c1=O)OCC`, the growth in the assay with NCI-H23 lung was 104%; in the assay with NCI-H226 lung, 96.8%; in the assay on NCI-H322M lung, 98.9%; in the assay on HOP-62 NSCLC it was 102%; in the assay with NCI-H460 lung, 114%; in the assay with NCI-H522 lung it was 93%. In addition, the growth in the assay on A549/ATCC NSCLC was 104%; in the assay with 786-0 renal it was 109%; in the assay with COLO 205 colon, 105%; in the assay with DU-145 prostate, 115%; in the assay on K-562 leukemia, 98.5%; with MALME-3M melanoma it was 99.5%. Further, the growth was 111% with MDA-MB-231 breast; 108% with RXF 393 renal; 111% in the assay with SF-268 CNS; 99.4% in the assay on SF-539 CNS; 103% in the assay with UACC-257 melanoma; 105% in the assay on M14 melanoma.

`O=C(CSc1nnc(Nc2ccccc2)s1)NCCc1ccc(F)cc1`: the growth in the assay with NCI-H23 lung was 131%; with NCI-H226 lung it was 85.1%; in the assay on NCI-H322M lung it was 115%; in the assay on HOP-62 NSCLC it was 103%; in the assay on NCI-H460 lung it was 105%; in the assay on NCI-H522 lung, 91.5%. Besides, the growth was 124% with A549/ATCC NSCLC; 95.6% in the assay with 786-0 renal; 115% with COLO 205 colon; 105% in the assay on DU-145 prostate; 107% with K-562 leukemia; 97.4% in the assay with MALME-3M melanoma. The growth with MDA-MB-231 breast is 91.5%; with RXF 393 renal, 113%; in the assay with SF-268 CNS, 109%; with SF-295 CNS, 102%; with SF-539 CNS, 96.4%; in the assay on M14 melanoma it was 103%. The growth in the assay on HCT-15 colon is 120%.
